Assay results taken from PubChem BioAssay AID493044 (Johns Hopkins Ion Channel Center, 2011).
Measured potencies and affinities stand elsewhere. The source made the active and inactive calls.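 Rule for the calls: active = potentiation or inhibition of the KCNQ1 potassium channel at some dose, with a concentration-response curve obtained; inactive = no effect at any dose, or no curve obtained.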

Target: Potassium voltage-gated channel subfamily KQT member 1 (Homo sapiens) (UniProt P51787)
Assay: KCNQ1 potentiation selectivity check – automated patch clamp, KCNQ1-CHO cells, selectivity assay for KCNQ2 activator project, dose response (AID 493044)
Details: automated patch clamp current (IonWorks); series mostly up to 30 µM

Potassium voltage-gated channel subfamily KQT member 1 (Homo sapiens), sequence (P51787 whole entry, looked up): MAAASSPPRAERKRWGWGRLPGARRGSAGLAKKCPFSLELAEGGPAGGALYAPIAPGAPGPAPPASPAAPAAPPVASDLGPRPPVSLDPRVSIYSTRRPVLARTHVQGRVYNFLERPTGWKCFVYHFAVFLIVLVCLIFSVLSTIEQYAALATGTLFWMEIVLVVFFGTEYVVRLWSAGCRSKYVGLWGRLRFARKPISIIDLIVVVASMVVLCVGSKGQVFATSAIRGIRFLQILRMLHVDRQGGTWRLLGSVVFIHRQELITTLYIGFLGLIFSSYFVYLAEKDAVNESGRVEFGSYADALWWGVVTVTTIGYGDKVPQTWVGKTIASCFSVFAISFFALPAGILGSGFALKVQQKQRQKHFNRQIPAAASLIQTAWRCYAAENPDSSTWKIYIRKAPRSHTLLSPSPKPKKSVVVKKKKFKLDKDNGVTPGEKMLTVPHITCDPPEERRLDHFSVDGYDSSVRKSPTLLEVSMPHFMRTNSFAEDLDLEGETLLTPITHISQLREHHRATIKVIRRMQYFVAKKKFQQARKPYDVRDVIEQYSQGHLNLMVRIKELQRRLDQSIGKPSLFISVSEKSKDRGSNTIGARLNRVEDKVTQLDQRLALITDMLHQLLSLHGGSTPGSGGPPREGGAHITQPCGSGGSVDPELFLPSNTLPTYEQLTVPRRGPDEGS

outcome, inactive:
Cc1cc(C)c(NC(=O)CC(C)(C)C)c(Cl)c1, CCCCC(=O)Nc1c(C)cc(C)cc1Cl, Cc1cccc(C)c1NC(=O)C1CC2CCC1C2 (centres undefined), Cc1cc(C)c(NC(=O)C2CC3CCC2C3)c(C)c1 (centres undefined)
